Whole data set: some 33,000 sequences, median “normalized occupancy” near 0.075, cut for the highest 2% near 0.095. The sample as a whole holds a higher share of the highest values than the screen did.

For the test, the target named is MaxL homodimer (Homo sapiens, UniProt P61244 1-160). In words: universal protein-binding microarray (PBM); PBS-based mixture, 10 nM His-tagged protein dimer, 2% milk, 200 ng/uL BSA, 50 ng/uL salmon testes DNA, 0.02% TX-100; detection with Alexa 488 anti-His antibody;; high values mean tight binding. As to conditions: protein: recombinant; tags: C-terminal His-tag (pET21a); chain copies: 2; dsDNA, one strand shown. The essentials: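 His-tagged protein dimer at 10 nM was incubated on Agilent 4 x 44 K arrays with the 'all 10-mer' universal design. Bound protein was tagged with 10 ng/μL fluorophore-conjugated anti-His antibody, and arrays were scanned on a GenePix 4400A. Binding occupancy for each 8-mer is its fluorescence intensity normalised to the highest-ranked 8-mer's intensity.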
Sequence of MaxL homodimer (P61244 whole entry): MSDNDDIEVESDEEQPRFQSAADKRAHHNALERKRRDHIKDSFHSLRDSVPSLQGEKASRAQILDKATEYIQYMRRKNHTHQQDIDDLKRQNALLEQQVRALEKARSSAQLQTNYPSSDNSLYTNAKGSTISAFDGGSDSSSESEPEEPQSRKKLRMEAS
Take ATACACGA: the binding signal was determined as 0.0889 normalized occupancy.

In the case of CACATATG, the binding signal turned out to be 0.095 normalized occupancy.

As to ACACCACA, the binding signal was found to be 0.083 normalized occupancy.

Regarding ATTCAGTA, the binding signal was 0.0734 normalized occupancy.

As to ACGAGGTC, the binding signal was determined as 0.0849 normalized occupancy.

CCCCCACG: the binding signal stood at 0.0958 normalized occupancy.

As to ATTGATTG, the binding signal was 0.0769 normalized occupancy.

Take AATCACCT: the binding signal was 0.0853 normalized occupancy.

As for AAGAGGCA, the binding signal was found to be 0.0761 normalized occupancy.

With AAGGTGGA, the binding signal came to 0.0747 normalized occupancy.

In the case of CTCCACGA, the binding signal was 0.0817 normalized occupancy.

On to ACAACTGT, for which the binding signal is 0.0734 normalized occupancy.

As for AATTCCGA, the binding signal worked out at 0.0729 normalized occupancy.

For AAGCATTA, the binding signal worked out at 0.082 normalized occupancy.

Consider CACCACGG, for which the binding signal is 0.0774 normalized occupancy.

On to CGCCATGA, for which the binding signal was found to be 0.0842 normalized occupancy.

For the sequence CGTACGCC, the binding signal came to 0.0757 normalized occupancy.

As to AGGCTTTA, the binding signal came to 0.0758 normalized occupancy.

CGCTGACA: the binding signal stood at 0.0773 normalized occupancy.

In the case of CAATCGAC, the binding signal turned out to be 0.0743 normalized occupancy.

As to CTGCCTAA, the binding signal came to 0.075 normalized occupancy.

As for AGAAACCC, the binding signal came out at 0.0744 normalized occupancy.

GAGACCCA: the binding signal was found to be 0.0745 normalized occupancy.

Regarding AATCATGT, the binding signal is 0.0985 normalized occupancy.

In the case of CGCATGGA, the binding signal turned out to be 0.106 normalized occupancy.

GTATGCCA: the binding signal came to 0.0806 normalized occupancy.

On to TAGTGGCA, for which the binding signal was 0.0787 normalized occupancy.

GGACATGA: the binding signal worked out at 0.0803 normalized occupancy.

For AGGGTGGA, the binding signal is 0.074 normalized occupancy.

Regarding TCAGCTGA, the binding signal turned out to be 0.0752 normalized occupancy.

Regarding GGCTAGCA, the binding signal was found to be 0.0747 normalized occupancy.

Consider AGTGAAAG, for which the binding signal turned out to be 0.0743 normalized occupancy.

As for CTGCAGCA, the binding signal was found to be 0.0755 normalized occupancy.

As for AGCTGACA, the binding signal came out at 0.0754 normalized occupancy.

In the case of GCGCACTA, the binding signal is 0.0726 normalized occupancy.

For AGCTGTTA, the binding signal came out at 0.0759 normalized occupancy.

For TATGAGGA, the binding signal was found to be 0.0851 normalized occupancy.

As to AGCACGCT, the binding signal was 0.104 normalized occupancy.

For the sequence AATGGTCA, the binding signal turned out to be 0.0816 normalized occupancy.

Turning to GCCCACGA, the binding signal came out at 0.0823 normalized occupancy.

As to CACATTGA, the binding signal was found to be 0.0932 normalized occupancy.

For ATTTTAAC, the binding signal was determined as 0.0737 normalized occupancy.

In the case of CTGAATAC, the binding signal stood at 0.0791 normalized occupancy.

As for TCATGTAA, the binding signal was determined as 0.0936 normalized occupancy.

As for ACCATAAG, the binding signal was determined as 0.0853 normalized occupancy.

With TCGTGGCA, the binding signal was determined as 0.0869 normalized occupancy.

Take CACGTTAC: the binding signal amounted to 0.115 normalized occupancy.

Turning to AATGCCCC, the binding signal is 0.0836 normalized occupancy.

For CAACATTA, the binding signal was 0.0824 normalized occupancy.

Consider AGCATACT, for which the binding signal is 0.0804 normalized occupancy.

Turning to AAATACAA, the binding signal amounted to 0.076 normalized occupancy.

In the case of ATGTGAAT, the binding signal was 0.0967 normalized occupancy.

Regarding ATGCGTTG, the binding signal turned out to be 0.0816 normalized occupancy.

With AGATGCAT, the binding signal is 0.0784 normalized occupancy.

Regarding GCCACGCA, the binding signal was found to be 0.0915 normalized occupancy.

In the case of CAGGTGGA, the binding signal amounted to 0.0861 normalized occupancy.

In the case of CATGCGCC, the binding signal was 0.111 normalized occupancy.

As to AACGTGAC, the binding signal worked out at 0.109 normalized occupancy.

Consider ATAAAAGG, for which the binding signal amounted to 0.0778 normalized occupancy.

In the case of GGTAGTCA, the binding signal was determined as 0.0743 normalized occupancy.

For AAGCATCT, the binding signal came to 0.0778 normalized occupancy.

Regarding AGTAGTAG, the binding signal is 0.0786 normalized occupancy.

Regarding AACGTAGC, the binding signal turned out to be 0.0749 normalized occupancy.

GAGAACTA: the binding signal was 0.0732 normalized occupancy.

Regarding CACCATGG, the binding signal worked out at 0.0885 normalized occupancy.

Regarding CTCCAGTA, the binding signal was found to be 0.0743 normalized occupancy.

ACGCGTAA: the binding signal came out at 0.0882 normalized occupancy.

In the case of CCACGCCG, the binding signal was found to be 0.0985 normalized occupancy.

For the sequence ACACGCGC, the binding signal was found to be 0.112 normalized occupancy.

Take GTGCTGGA: the binding signal was 0.0813 normalized occupancy.

Take AAGCCATC: the binding signal came to 0.0756 normalized occupancy.

As for TCGTGAGA, the binding signal amounted to 0.0809 normalized occupancy.

For the sequence GTTTGTGA, the binding signal is 0.0718 normalized occupancy.

In the case of CCGTGATC, the binding signal worked out at 0.0778 normalized occupancy.

In the case of AACCTACT, the binding signal is 0.074 normalized occupancy.

Turning to ACCACATC, the binding signal amounted to 0.0807 normalized occupancy.

With AATGCGAG, the binding signal was determined as 0.0746 normalized occupancy.

Take CTGCTCTC: the binding signal came to 0.0736 normalized occupancy.

AGACGTTA: the binding signal turned out to be 0.0775 normalized occupancy.

With ATGTGGAA, the binding signal is 0.0936 normalized occupancy.

Regarding CATGTACA, the binding signal was determined as 0.0958 normalized occupancy.

On to CTCTATTA, for which the binding signal stood at 0.0807 normalized occupancy.

Regarding AAACATCC, the binding signal is 0.0762 normalized occupancy.

As for CGCATCTC, the binding signal stood at 0.0769 normalized occupancy.

In the case of AAAAACCA, the binding signal was determined as 0.0806 normalized occupancy.

Regarding GCGTGGTA, the binding signal is 0.111 normalized occupancy.

Regarding CATGCTAG, the binding signal came out at 0.106 normalized occupancy.

Turning to CATGCGGG, the binding signal stood at 0.121 normalized occupancy.

As to CCCATAAG, the binding signal was determined as 0.0856 normalized occupancy.

Turning to AATGTGGC, the binding signal turned out to be 0.0898 normalized occupancy.

For the sequence ACCAAGCG, the binding signal was 0.0722 normalized occupancy.

GATGTGGA: the binding signal turned out to be 0.0847 normalized occupancy.

Consider AGTGTGTG, for which the binding signal turned out to be 0.0828 normalized occupancy.

ACCACATG: the binding signal amounted to 0.192 normalized occupancy.

As for AGGAGACA, the binding signal was 0.084 normalized occupancy.

As for GTCTTCAA, the binding signal was found to be 0.0773 normalized occupancy.

On to ACAACTAA, for which the binding signal is 0.0755 normalized occupancy.

As to CCGCACGG, the binding signal came out at 0.0742 normalized occupancy.

In the case of GTATATCA, the binding signal was found to be 0.0787 normalized occupancy.

Take CGGGTGAC: the binding signal turned out to be 0.0779 normalized occupancy.

CATGGTAC: the binding signal came to 0.0998 normalized occupancy.

Take CCATGTCG: the binding signal stood at 0.0843 normalized occupancy.

In the case of ACACGTAC, the binding signal was 0.0858 normalized occupancy.

As for AAACAACG, the binding signal was 0.079 normalized occupancy.

Take AGGTTTTA: the binding signal was 0.0742 normalized occupancy.

For the sequence CGAAGGTA, the binding signal worked out at 0.0721 normalized occupancy.

Turning to CGCACGCA, the binding signal was determined as 0.0894 normalized occupancy.

Take ACGTTCCC: the binding signal is 0.0819 normalized occupancy.

With GTCATCGA, the binding signal turned out to be 0.0798 normalized occupancy.

For the sequence ATCGTGGA, the binding signal is 0.084 normalized occupancy.

The values are drawn from PMC4242493, “Sequence specificity incompletely defines the genome-wide occupancy of Myc”.
